# Measured values published in the supplement of paper PMC6555819.
# Experiments:
# Test in all cases: PBM binding z-score (relative to random genomic background probes); higher = stronger binding; sequences stand for … in GC…GCGATTGACAGCGTAGAATGAAGG
# [1] = test system: FXR:RXRa (NR concentration 270 nM, RXRa partner concentration 90 nM)
# Summary of the method: (§1)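 Scanned fluorescence from custom Agilent 4×180K protein-binding microarrays was regression-normalized. Binding z-scores use random background probes as reference. Ligand-free nuclear receptor dimers were incubated on the arrays for 1 h and detected with antibodies against each partner (one per run).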
# [2] = test system: LXRa:RXRa (NR concentration 270 nM, RXRa partner concentration 90 nM)
# Summary of the method: as §1
# [3] = test system: LXRa homodimer (NR concentration 270 nM)
# Summary of the method: as §1
# [4] = test system: LXRb:RXRa (NR concentration 270 nM, RXRa partner concentration 90 nM)
# Summary of the method: as §1
# [5] = test system: LXRb homodimer (NR concentration 270 nM)
# Summary of the method: as §1
# [6] = test system: PPARa:RXRa (NR concentration 270 nM, RXRa partner concentration 90 nM)
# Summary of the method: as §1
# [7] = test system: PPARg:RXRa (NR concentration 180 nM, RXRa partner concentration 90 nM)
# Summary of the method: as §1
# [8] = test system: PPARg:RXRa 270nM:90nM, anti-RXR (NR concentration 270 nM, RXRa partner concentration 90 nM)
# Summary of the method: as §1
# [9] = test system: PPARg:RXRa 30nM:10nM, anti-RXR (NR concentration 30 nM, RXRa partner concentration 10 nM)
# Summary of the method: as §1
# [10] = test system: PPARg:RXRa 90nM:30nM, anti-RXR (NR concentration 90 nM, RXRa partner concentration 30 nM)
# Summary of the method: as §1
# [11] = test system: PPARg:RXRa DBDmut IVT, anti-RXR (DBD mutation: RXRa K156A/R161A, NR concentration 270 nM, RXRa partner concentration 90 nM)
# Summary of the method: as §1
# [12] = test system: PPARg:RXRa IVT, anti-PPARg (NR concentration 270 nM, RXRa partner concentration 90 nM)
# Summary of the method: as §1
# [13] = test system: PPARg DBDmut:RXRa IVT, anti-PPARg (DBD mutation: PPARg1 K132A/R137A, NR concentration 270 nM, RXRa partner concentration 90 nM)
# Summary of the method: as §1
# [14] = test system: PPARg DBDmut IVT, anti-PPARg (DBD mutation: PPARg1 K132A/R137A, NR concentration 270 nM)
# Summary of the method: as §1
# [15] = test system: PPARg homodimer (NR concentration 180 nM)
# Summary of the method: as §1
# [16] = test system: PXR:RXRa (NR concentration 270 nM, RXRa partner concentration 90 nM)
# Summary of the method: as §1
# [17] = test system: PXR homodimer (NR concentration 270 nM)
# Summary of the method: as §1
# [18] = test system: RARa:RXR (NR concentration 270 nM, RXRa partner concentration 90 nM)
# Summary of the method: as §1
# [19] = test system: RARa homodimer (NR concentration 270 nM)
# Summary of the method: as §1
# [20] = test system: RARb:RXRa (NR concentration 270 nM, RXRa partner concentration 90 nM)
# Summary of the method: as §1
Sequence,PBM binding z-score [1],PBM binding z-score [2],PBM binding z-score [3],PBM binding z-score [4],PBM binding z-score [5],PBM binding z-score [6],PBM binding z-score [7],PBM binding z-score [8],PBM binding z-score [9],PBM binding z-score [10],PBM binding z-score [11],PBM binding z-score [12],PBM binding z-score [13],PBM binding z-score [14],PBM binding z-score [15],PBM binding z-score [16],PBM binding z-score [17],PBM binding z-score [18],PBM binding z-score [19],PBM binding z-score [20]
ACTATTAGTTGACTTAGGGCATCCGATACGACGC,-0.0291,0.0994,0.216,-0.154,0.3,-0.203,0.827,0.149,0.353,0.396,0.311,0.614,1.03,0.574,0.0693,0.114,0.228,0.0202,0.624,0.643
CCTACTGGGCCAAAGGTCATTTATTCCAATGCTC,4.91,5.02,5.54,5.19,1.7,6.68,12.4,10.4,11,11.5,5.13,6.94,0.54,0.179,5.03,5.54,1.8,6.34,2.22,4.25
CGAAGTAGGTCAAGGACAGTGAATCTCCGCACGC,3.88,2.75,0.0941,1.82,-0.179,5.28,8.14,6.95,4.62,6.44,8.4,8.73,5.06,1.85,2.14,1.39,-0.253,2.46,0.686,3.95
ATCTCTAGGTAAAGATAGTTCAGTGAGTGCAAAT,-0.0159,4.06,1.22,0.833,0.569,0.673,0.242,0.661,0.182,0.714,2.29,1.9,0.931,0.67,0.928,3.93,11.4,0.596,0.987,0.924
CGAACTAGGTGATCCAGGACAGTGAATACATTGA,-0.144,-0.403,-0.0294,-0.189,-0.452,1.76,2.3,1.72,0.625,1.09,5.95,5.54,1.12,0.847,0.425,-0.38,0.369,0.202,0.271,0.0644
GGAACGAGGGCAAGTTGATAGCAGAGTTTGATGG,1.07,0.522,-0.269,0.278,-0.586,1.74,1.19,1.03,-0.0238,0.39,3.78,2.54,-0.0364,-0.551,0.361,0.937,0.84,0.145,-0.166,2.63
GGAACGAGGGCAAGTTAATAGCAGAGTTTGATGG,0.629,0.178,-0.0244,0.334,-0.49,1.53,1.14,0.86,0.37,0.378,3.46,2.52,0.284,-0.167,0.47,0.548,0.977,0.427,-0.189,2.26
CCTTACGGGTCACTGTCAGGTTATAGCATTTGGA,5.05,4.27,0.129,3.23,-0.0879,4.73,3.83,4.04,1.22,2.8,3.32,3.7,0.509,-0.255,3.86,3.99,-0.056,4.71,1.03,3.87
AGTATGAGGTTACCAAAGATCAGGGAAACGCTTG,1.85,5.92,0.237,3.08,0.134,2.76,1.79,1.65,0.652,1.11,1.3,1.52,0.279,0.406,0.714,1.62,0.275,2.21,0.475,2.19
GCTGCTAGGTTAGGTTGGTCAGCTAACGGGTACG,-0.39,-0.356,-0.358,-0.526,-0.743,-0.376,-0.306,-0.464,-0.769,-0.625,1,0.292,-1.46,-0.928,-0.465,-0.364,-0.359,-0.327,-0.345,0.767
TCTTGTAGATGAAAGGTTAAGAAAGCCGAAGCCT,1.26,1.83,0.275,1.67,0.361,3.62,5.98,6.86,6.79,7.44,2.04,2.16,0.389,0.195,0.811,1.29,0.117,2.05,0.435,1.73
ATCTCTAGGTGAAGATAGTTCAGTGAATGCAAAT,0.203,1.02,0.126,0.441,0.00986,1.69,1.75,1.55,0.448,0.885,4.18,4.44,0.653,1.5,0.717,1.58,0.667,0.801,0.811,1.29
TTATATAGGTAAACAGGTGAAAGTCCGTAAGTTA,0.62,0.679,0.481,0.738,0.246,3.31,5.61,4.75,2.93,4.41,6.54,6.8,2.26,1.83,1.4,0.532,0.398,0.957,1.15,0.687
GCTGCTAGGTCAGATTGGTCAGCTAACGGGTACG,1.36,0.957,-0.166,0.562,-0.238,1.68,0.672,0.718,-0.273,0.427,2.72,2.3,-0.411,-0.686,0.271,0.33,-0.223,0.855,-0.468,3.27
